# Results taken from PubChem BioAssay AID720608 (Broad Institute, 2013).
# Measured potencies and affinities stand elsewhere. Inconclusive results are not listed. Activity calls are given as the source filed them.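 The calls were made as follows: active = compound whose fitted half-maximal concentration stays within twice the top dose, with falling signal, in all three exposure times; inconclusive = mixed calls across exposure times, weak flat curves, or poor fits; inactive = inactive at every exposure time, including opposite-direction effects.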
# Assay: cytotoxicity in SR immunoblastic lymphoma cells – cell-based, CellTiter-Glo ATP luminescence, 8-48 h, dry powder, mechanism study for HRAS target identification, late-stage follow-up (AID 720608)
structure (smiles),measurement,value
Cc1onc(C(=O)N2CCN(C(c3ccncc3)c3ccncc3)CC2)c1[N+](=O)[O-],outcome,inactive
